From PubChem BioAssay (NCI)
The panel holds about 83,000 compounds, 20% with a hit somewhere; the sample as a whole holds those more often.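 Single-concentration screen, 48 h exposure, 96-well plates. Endpoint: percent growth. Below 10 = active.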 Unmarked numbers belong to inactive results. Activity calls are given as the source filed them.

These compounds were tested on A549/ATCC NSCLC (assay: NCI-60 one-dose screen, 48 h (100 = growth as untreated, 0 = no growth, -100 = all killed)). Settings: 10 µM unless noted.
`C[C@@H]1O[C@@H](O[C@@H]2C[C@H](c3ccc4c(c3O)C(=O)C3=C(C4=O)[C@@]4(O)C(=O)C[C@](C)(O)C[C@@]4(O)C=C3)O[C@H](C)[C@H]2O)CC[C@@H]1O[C@H]1C[C@@H](O)[C@H](O)[C@@H](C)O1` showed a growth of 95.3%.
With `CC(=O)OC(c1ccccc1)C1CCOC1=O` (centres undefined) the growth was 99%.
With `C=CCN1C(=O)c2cccc3c(N4CCOCC4)ccc(c23)C1=O` the growth was 3.05% (active).
`O=C(CCSc1nnc2n(Cc3ccccc3)c(=O)c3c4c(sc3n12)CCCC4)N1CCN(c2ccccc2)CC1` was tested, and the growth was 104%.
`CC1=CCC(OC(=O)C(C)(C)CC(O)(C(C)O)C(O)C2(C)C=CC(Cc3ccc(C(C)C)cc3)(C(C)C)CC2)(C(C)C)CC1` (centres undefined) showed a growth of 98.5%.
In the case of `c1ccc(CCNc2c3ccccc3nc3ccccc23)cc1`, the growth is reported as 32.7%.
`CCCCNc1nnc2n(Cc3ccccc3)c(=O)c3c4c(sc3n12)CCCC4` showed a growth of 37.8%.
`COc1ccc2cc(-c3ccnc4c(N=Nc5ccc(Cl)cc5)c(N)nn34)ccc2c1` gave a growth of 81.9%.
With `CCO/C=N/C1=C(C#N)C(c2ccc(F)cc2)c2sc3c(F)cccc3c2O1` (centres undefined) the growth was 40.6%.
Compound `COc1cc2nc3sc(C(=O)Nc4ccc(C(=O)OC(C)C)cc4)c(C(=O)Nc4ccc(Cl)cc4C)n3c(=O)c2cc1OC` has a growth of 52%.
For `O=C(c1c[nH]c2ccccc12)c1n[nH]c(=S)n1-c1cccc(Br)c1`, the growth was 86.5%.
With `O=c1cc(-c2ccccc2)[nH]c2ncc(-c3ccc(F)cc3)n12` the growth was 66.2%.
`Clc1c(Cl)[n+](Cc2ccc3ccccc3c2)cn1Cc1ccc2ccccc2c1` gave a growth of 52.5%.
Compound `COc1ccc(/C=C/C(=O)c2cc(OC)c(OC)c(OC)c2)cc1OCC(=O)Nc1nc2ccc(OC(F)(F)F)cc2s1` has a growth of 14.7%.
For `COc1cccc(Nc2ncnc3cc(NC(=O)CCl)ccc23)c1`, the growth was -27.7% (active).
`COc1cc(/C=C/C(=O)c2ccc(-n3cc(CN4CCN(c5cc6c(cc5F)c(=O)c(C(=O)O)cn6C5CC5)CC4)nn3)cc2)ccc1O` was tested, and the growth was 71.6%.
With `C=C(C)[C@@H]1CCC[C@]2(C(=O)O)CC[C@]3(C)[C@@H](CC[C@@H]4[C@@]5(C)C/C(=C/c6ccncc6)C(=O)C(C)(C)[C@@H]5CC[C@]43C)[C@@H]12` the growth was 16.3%.
For `O=C(N/N=C\c1cccc([N+](=O)[O-])c1)N/N=C/c1cccc([N+](=O)[O-])c1`, the growth was 100%.
In the case of `O=C(Cn1nnc2ccccc21)N/N=C/c1c[nH]c2ccccc12`, the growth is reported as 49%.
`Cn1cc(-c2csc(-c3c[nH]c4ccc(F)cc34)n2)c2ccnc(Cl)c21` was tested, and the growth was 64.3%.
Work on `CCNC(=O)Oc1ccc(/C(=C(/CC)Cc2ccccc2)c2ccc(OCCN3CCCC3)cc2)cc1` yielded a growth of 98.4%.
`CC(=O)c1sc2sc(C(C)=O)c(C)c2c1C` showed a growth of 74.8%.
With `CN1C(=O)/C(=C/c2ccc(C(=O)Nc3ncc(Cc4cccc(Cl)c4)s3)cc2)SC1=S` the growth was 56%.
With `COc1ccc(C2=CC(c3cc(OC)c(OC)c(OC)c3)n3ncnc3N2)cc1` (centres undefined) the growth was 14.3%.
For `Cc1ccc(Cl)cc1NC(=O)c1sc2nc3c(cc2c1N)C(=O)CCC3`, the growth was 53.9%.
`COc1ccc(/C=C/C(c2cc(OC)c(OC)c(OC)c2)n2cncn2)cc1` (centres undefined) gave a growth of 35.5%.
Compound `Cc1ncc(C(=O)Nc2ccc(CN3CCN(C)CC3)c(C(F)(F)F)c2)cc1C#Cc1cnc(N)c2ncccc12` has a growth of 21.2%.
For `Cc1ccc(C(=O)c2ccc(CC(=O)NN3C(=O)c4ccccc4C3=O)n2C)cc1`, the growth was 101%.
Work on `CN(C)CCCC1(c2ccc(F)cc2)OCc2cc(-c3ccc4cc[nH]c4c3)ccc21` (centres undefined) yielded a growth of 49.1%.
For `O=C(/C=C/c1cccc(Cl)c1Cl)Nc1ncc(Cc2ccccc2Cl)s1`, the growth was 58.2%.
For `O=C(Nc1ccc(Cl)cc1)Oc1c(Cl)c(Cl)c(Cl)c(Cl)c1Cl`, the growth was 93.3%.
`CCCCNC(=O)c1cc([N+](=O)[O-])cc(C2CCCCC2)c1O` was tested, and the growth was 32%.
Work on `O=C1NC(=O)/C(=C/c2c(-c3ccccc3)nc3sc(COc4ccccc4)nn23)S1` yielded a growth of 96.6%.
For `COc1ccc2c(c1)c(/C(O)=C1\COC(=O)C1=O)cn2Cc1ccc(F)cc1`, the growth was 101%.
For `CCN(CC)CCN1C(=O)c2cccc3c(/C=C/CN4C(=O)c5cccc6cccc(c56)C4=O)ccc(c23)C1=O`, the growth was 98.8%.
`O=C(CCCCCCN1CC(=O)N2[C@H](c3ccc(Br)cc3)c3[nH]c4ccccc4c3C[C@@H]2C1=O)NO` showed a growth of 80%.
For `NNCCc1ccc(NC(=O)CCCc2ccc(C(=O)Nc3ccccc3N)cc2)cc1`, the growth was 85.4%.
`Cc1cccc[n+]1C1c2ccccc2-c2ccccc21` gave a growth of 78.8%.
With `CN(C)S(=O)(=O)Oc1ccc(-c2sc3cc(OS(=O)(=O)N(C)C)ccc3c2C(=O)c2ccc(OCCN3CCCCC3)cc2)cc1` the growth was 52.7%.
